gsp ag – agonists of gsp mutant (McCune-Albright syndrome); gsp mutant cells, cAMP HTRF, 30 min; Potency, µM (highest dose often 76.9 µM), inactives show at the top dose activation (cAMP increase), actives largely listed as activators; actives 0.13% (n = 340,000); active = well fitted activation curve with a large enough effect; inconclusive = small, poorly fitted or top-dose-only effect, or another doubt; inactive = no such curve, though single readings can be large or run the other way; cell line not stated here;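 also: phosphodiesterase inhibitor Ro 20-1724 added with compounds to block cAMP breakdown; potency is read from the fitted curve at half-maximal effect; nearly all actives have a fitted effect of over 60% in size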
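Cells stably selected in G418 were plated at 2000/well, grown 16-24 hr, then given compounds in DMSO with the PDE inhibitor […] (300 uM solution added) for 30 min at 37C; cAMP was read by HTRF.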
Coupling enz – inhibits coupling enzyme system, counter-screen for aldolase hits. coupling enzyme system counterscreen, AmpLite Red fluorescence. activity change, negative = inhibition, % at 58.2 µM, hits read low. actives 0.67% (n = 290,000); in the data active = activity change below about -30%; also: % is scaled to controls: 0 for no effect and ±100 for the full control effect
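Counterscreen of the coupled detection system alone, without aldolase: glyceraldehyde-3-phosphate coupling enzymes plus AmpLite Red readout. Compounds at 57.5 uM final, 10 min RT preincubation, 20 min RT reaction, fluorescence 525/598 nm.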
gsp antagonist – gsp mutant antagonism. gsp-mutant cells, cAMP HTRF, 30 min. Potency, µM (series often up to 76.9 µM), for the others: top-dose activity change, negative = inhibition, usual class: inhibitors. actives 0.4% (n = 340,000). AID 624288; calls by dose curve; cell line not stated here;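 also: intracellular cAMP measured with PDE inhibitor Ro 20-1724 present during compound exposure; potency is read from the fitted curve at half-maximal effect; % is scaled to controls: 0 for no effect and ±100 for the full control effect; nearly all actives have a fitted effect of over 65% in size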
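HTRF cAMP measurement after 30 min RT detection following 30 min, 37C compound treatment alongside […] (added as 300 uM solution) in G418-selected cells seeded at 2000/well and grown 16–24 h.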
RXFP1 antagonist – blocks the human relaxin receptor RXFP1 | HEK293-RXFP1, relaxin-stimulated cAMP HTRF, 30 min; active compounds read low | actives 0.59% (n = 350,000) | activity change, negative = inhibition, % at 57.5 µM | Q9HBX9;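 active = activity change of -60% or lower, but not beyond a set lower limit; inconclusive = change between -60% and -40%, or beyond the set limit; inactive = change above -40%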; also: % is scaled to controls: 0 for no effect and ±100 for the full control effect
Target sequence (Q9HBX9 whole entry, looked up): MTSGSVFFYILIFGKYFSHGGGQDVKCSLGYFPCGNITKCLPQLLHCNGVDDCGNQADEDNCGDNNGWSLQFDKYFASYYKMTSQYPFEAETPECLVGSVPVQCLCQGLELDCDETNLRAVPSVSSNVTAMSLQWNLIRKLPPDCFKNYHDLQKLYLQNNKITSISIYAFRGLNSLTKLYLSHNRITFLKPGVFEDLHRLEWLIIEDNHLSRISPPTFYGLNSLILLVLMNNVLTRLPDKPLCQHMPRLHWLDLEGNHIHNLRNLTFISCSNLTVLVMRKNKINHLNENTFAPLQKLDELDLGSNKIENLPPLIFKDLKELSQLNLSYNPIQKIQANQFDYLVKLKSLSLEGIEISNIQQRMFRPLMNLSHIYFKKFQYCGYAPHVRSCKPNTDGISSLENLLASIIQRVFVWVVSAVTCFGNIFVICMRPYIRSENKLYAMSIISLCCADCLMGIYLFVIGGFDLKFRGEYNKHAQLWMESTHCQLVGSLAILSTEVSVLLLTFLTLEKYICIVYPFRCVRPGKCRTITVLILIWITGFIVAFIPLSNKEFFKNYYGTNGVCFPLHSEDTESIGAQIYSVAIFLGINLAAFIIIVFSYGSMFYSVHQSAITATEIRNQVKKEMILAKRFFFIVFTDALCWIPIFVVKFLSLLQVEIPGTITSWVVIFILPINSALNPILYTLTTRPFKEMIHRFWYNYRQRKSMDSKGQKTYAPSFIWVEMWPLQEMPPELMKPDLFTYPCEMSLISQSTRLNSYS
RXFP1 ag – agonists of human relaxin receptor RXFP1; actives 0.3% (n = 370,000); Q9HBX9; AID 2676; Potency, µM (titrated, usually from 57.5 µM), for the others: at the top dose activation, actives largely listed as activators; HEK293T-RXFP1 cAMP TR-FRET, 30 min; response scale: percent of porcine relaxin response, buffer zero; active = well fitted activation curve with a large enough effect; inconclusive = small, poorly fitted or top-dose-only effect; also: potency is read from the fitted curve at half-maximal effect; % is scaled to controls: 0 for no effect and ±100 for the full control effect; nearly all actives have a fitted effect of over 60% in size
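Agonist response is measured as cAMP accumulation in an RXFP1-transfected HEK293T line under PDE4 inhibition. Values are scaled between buffer-only and 29 nM porcine relaxin, and EC50s come from standard Hill equation fits.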
Giardia kill – kills Giardia lamblia; Giardia lamblia trophozoite viability; activity change, % at 7.66 µM, hits read low; AID 540267; actives 0.15% (n = 340,000); in the data active = activity change below about -80%; inconclusive = between about -30% and that limit;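 also: parasites exposed to compound for two days anaerobically before the ATP read; % is scaled to controls: 0 for no effect and ±100 for the full control effect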
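Anaerobic 48 hrs incubation at 37 deg C of 100 trophozoites/well with test compounds; ATPLite 1-Step luminescence, 15-30 min RT, reports cellular ATP as viability.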
The depositor's hits bear a star; [ ] = dose if it differs, or a comment. This is a sample that favours compounds with a hit; in the whole collection about 1.6% have one here.

Results for COc1ccc(CNC(=O)c2ccc(N3CCCC3)c(NC(=O)NCc3ccc(F)cc3)c2)cc1 ?
RXFP1 antagonist: -7.7; RXFP1 ag: 0.1%

What do the screens show for `COc1cc2[nH]c(Cl)c([N+](=O)[O-])c2cc1OC`?
gsp ag: 11.2%[15.4 µM]; Coupling enz: -48.4*; gsp antagonist: -8.4%; RXFP1 antagonist: 5.2; RXFP1 ag: -0.5%; Giardia kill: 8.4

Results for COc1cccc(N2CCN(C(=O)c3ccc4c(Cl)c5c(nc4c3)CCCC5)CC2)c1 ?
RXFP1 ag: 1.3%

How did CC(C)(C)c1ccc2c(c1)OC(C(=O)N/N=C\c1ccncc1)CO2 (stereo not given) do in these assays?
gsp ag: -3.4%[15.4 µM]; Coupling enz: 1.0; gsp antagonist: -4.3%; RXFP1 antagonist: -15.5; RXFP1 ag: 2.7%; Giardia kill: 9.8

How did O=C(CCc1ccccc1)N(Cc1cccnc1)c1nc2c(F)cc(F)cc2s1 do in these assays?
RXFP1 antagonist: -86.0*; RXFP1 ag: 0.4%

How did COc1ccc(-c2cn(-c3ccc(C)cc3)c(S(=O)(=O)CC(=O)Nc3ccc(F)cc3)n2)cc1 do in these assays?
RXFP1 ag: -2.3%

How did O=[N+]([O-])c1ccccc1-c1ccc(C(=S)N2CCCC2)o1 do in these assays?
gsp ag: -16.8%; Coupling enz: -42.5*; gsp antagonist: -5.2%; RXFP1 antagonist: 1.9; RXFP1 ag: 1.3%; Giardia kill: -14.6

Results for COc1ccc(-n2cc3c(-c4cccc(Br)c4)nnc(C)c3n2)cc1 ?
gsp ag: 27.2%; Coupling enz: 1.1; gsp antagonist: 39.8µM*; RXFP1 antagonist: inconclusive; RXFP1 ag: 0.5%; Giardia kill: inconclusive

How did COc1cc2nc(-c3ccc(Br)o3)oc(=O)c2cc1OC do in these assays?
gsp ag: 0.0%; Coupling enz: -39.8*; gsp antagonist: -13.2%; RXFP1 antagonist: 1.6; RXFP1 ag: 5.9%; Giardia kill: -13.4

Results for Cc1ccn2c(c1)nc(=O)c1cc(S(=O)(=O)N3CCCCC3)ccc12 ?
gsp ag: 3.9%[15.4 µM]; Coupling enz: 3.6; gsp antagonist: -9.9%; RXFP1 antagonist: -8.7; RXFP1 ag: 4.9%; Giardia kill: -7.3

What do the screens show for `N#CC1=C(N)C(C#N)(C#N)C(c2cccnc2)C2CCCC=C12` (stereo not given)?
Coupling enz: -36.5*; RXFP1 ag: 2.5%

How did Cc1ccc(S(=O)(=O)N2CCOCC2)cc1NC(=O)CN1C(=O)CN(C)C1=O do in these assays?
gsp ag: 10.6%[15.4 µM]; gsp antagonist: 8.2%; RXFP1 antagonist: -1.6; RXFP1 ag: 5.6%; Giardia kill: -22.0

How did Brc1ccc(N=Nc2ccc3ccccc3n2)cc1 do in these assays?
gsp ag: 0.1%[15.4 µM]; Coupling enz: 2.9; gsp antagonist: 2.6%; RXFP1 antagonist: -23.3; RXFP1 ag: -1.9%; Giardia kill: -80.7*

How did Cc1ccc(C2C3=C(CC(C)(C)CC3=O)NC3=C2C(=O)c2ccccc23)cc1 (stereo not given) do in these assays?
gsp ag: -20.3%; Coupling enz: -13.2; gsp antagonist: -6.0%; RXFP1 antagonist: 0.0; RXFP1 ag: 2.4%; Giardia kill: -13.3

How did CN1CCN(c2ccc(-c3ccnn3C(=O)Nc3ccccc3)cc2)CC1 do in these assays?
gsp ag: 4.8%; Coupling enz: 0.2; gsp antagonist: 7.2%; RXFP1 antagonist: -5.3; RXFP1 ag: 3.6%; Giardia kill: -6.5

What do the screens show for `O=C(CSc1nnc(-c2ccncc2)n1Cc1ccco1)Nc1nc(-c2ccccc2)cs1`?
gsp ag: -6.5%; Coupling enz: -1.5; gsp antagonist: 35.5µM*; RXFP1 antagonist: -15.9; RXFP1 ag: 0.6%; Giardia kill: -6.9

How did O=C1CCCN1CCCN=c1c([N+](=O)[O-])nn(-c2ccc(Cl)cc2)n1O do in these assays?
gsp ag: -8.1%[15.4 µM]; Coupling enz: 1.6; gsp antagonist: 2.7%; RXFP1 antagonist: 3.7; RXFP1 ag: -0.2%; Giardia kill: inconclusive

What do the screens show for `N#Cc1ccc(OC(=O)C2CCN(C3=NS(=O)(=O)c4ccccc43)CC2)cc1`?
gsp ag: -31.2%; gsp antagonist: 13.1%; RXFP1 antagonist: 10.3; RXFP1 ag: inconclusive; Giardia kill: 3.9

How did O=C(Nc1ccc([N+](=O)[O-])cc1Cl)c1cc(Cl)ccc1O do in these assays?
Coupling enz: -2.9; gsp antagonist: 2µM*; RXFP1 antagonist: -24.5; RXFP1 ag: 1.4%; Giardia kill: inconclusive

What do the screens show for `CCN1CCCC1CNC(=O)c1ccc2c(c1)N(Cc1ccccc1F)C(=O)c1ccccc1S2(=O)=O` (stereo not given)?
gsp ag: inconclusive; gsp antagonist: 0.6%; RXFP1 antagonist: -100.2*; RXFP1 ag: -1.2%; Giardia kill: -3.9

Results for Fc1ccc(C(c2ccc(F)cc2)N2CCN(C/C=C/c3ccccc3)CC2)cc1 ?
Coupling enz: -1.8; gsp antagonist: -15.1%; RXFP1 antagonist: -63.7*; RXFP1 ag: 2.8%; Giardia kill: -7.4

How did Cc1cccc(OCCc2c(C)[nH]c(=S)[nH]c2=O)c1 do in these assays?
gsp ag: -8.2%[15.4 µM]; Coupling enz: -0.6; gsp antagonist: 8.3%; RXFP1 antagonist: -117.7*; RXFP1 ag: 2.8%; Giardia kill: 12.4

What do the screens show for `Cc1cc(CN(C)C(=O)c2cc(COc3ccc4ncccc4c3)on2)on1`?
gsp ag: 18.6%; Coupling enz: -2.2; gsp antagonist: -20.0%; RXFP1 antagonist: 0.8; RXFP1 ag: 5.4%; Giardia kill: -0.3

What do the screens show for `CCS(=O)(=O)Nc1ccc(C2=NN(C(=O)c3ccccc3)C(c3cccs3)C2)cc1` (stereo not given)?
gsp ag: 5.6%; Coupling enz: -1.3; gsp antagonist: 28.2µM*; RXFP1 antagonist: -17.1; RXFP1 ag: -0.2%; Giardia kill: inconclusive

Results for Cc1noc(C)c1C(=O)Nc1nc(-c2ccc([N+](=O)[O-])cc2)cs1 ?
gsp ag: -57.6%; gsp antagonist: 28.2µM*; RXFP1 antagonist: inconclusive; RXFP1 ag: 3.8%; Giardia kill: 9.3

What do the screens show for `Nc1cccc2cnccc12`?
gsp ag: -22.0%; Coupling enz: -37.6*; gsp antagonist: -6.4%; RXFP1 antagonist: 7.1; RXFP1 ag: 1.1%; Giardia kill: 0.8

What do the screens show for `Cc1cccc(N=C2NC(=O)/C(=C/c3cccn3C)S2)c1C`?
gsp ag: 10.3%[15.4 µM]; Coupling enz: -0.2; gsp antagonist: -12.1%; RXFP1 antagonist: -26.3; RXFP1 ag: -0.3%; Giardia kill: -6.7

What do the screens show for `COc1ccc(Nc2nc3ccc(OC)cc3s2)cc1`?
gsp ag: -4.5%[15.4 µM]; Coupling enz: -2.7; gsp antagonist: -9.8%; RXFP1 antagonist: -7.5; RXFP1 ag: -0.1%; Giardia kill: -7.0

Screening data as filed in PubChem.
